Experimental data: PubChem BioAssay (EPA / NIEHS)
Values joined by “and” are separate entries in the source; they are usually repeats but may differ in a detail not shown here. Equal entries are not always repeated. Inconclusive results are not listed. Where a structure was tested more than once in an assay, its records may differ in their call. Active and inactive are the calls of the source. The calls were made as follows, unless noted: active = hit-call score of the fitted dose curve at least 0.9, where 1 is the maximum; inconclusive = response in the unintended direction; inactive = score below 0.9.

The compounds below were run on guinea pig Dopamine Transporter (DAT), gene 100714898 (assay: NVS_TR_gDAT: NovaScreen (NVS) Transporter Assay for guinea pig Dopamine Transporter (DAT) (AID 2283369);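 also: active compounds lower bound radioligand signal relative to DMSO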).
Procedure, shortened: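 Guinea pig striatal membranes, cell-free radioligand binding with filter-based scintillation counting, read 2 h after dosing. Loss of signal versus DMSO baseline; single-concentration primary (25 uM) then concentration-response up to 50 uM.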

SMILES	AC50	outcome
CC(C)(C)[C@@H](O)[C@@H](Cc1ccc(Cl)cc1)n1cncn1	4.16 µM (active)	
Cc1nn(C)c(Oc2ccccc2)c1C=NOCc1ccc(C(=O)OC(C)(C)C)cc1		inactive
CCN(Cc1c(F)cccc1Cl)c1c([N+](=O)[O-])cc(C(F)(F)F)cc1[N+](=O)[O-]		inactive
CCOC(=O)NCCOc1ccc(Oc2ccccc2)cc1	8.75 µM (active)	
N#CSCSc1nc2ccccc2s1	42.1 µM (active)	

What follows are compounds tested against Peroxisome proliferator-activated receptor gamma (Homo sapiens) (UniProt P37231) (assay: NVS_NR_hPPARg: NovaScreen (NVS) Nuclear Receptor Binding Assay for human Peroxisome Proliferator-activated Receptor gamma (PPARg) (AID 2283370)).
Procedure, shortened: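 Cell-free fluorescence polarization binding to human PPARg protein, read 2 h after dosing. Primary screen in duplicate at 25 uM, actives followed in concentration series; loss of signal relative to DMSO scored.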

Chain of Peroxisome proliferator-activated receptor gamma (Homo sapiens) (P37231 whole entry, looked up): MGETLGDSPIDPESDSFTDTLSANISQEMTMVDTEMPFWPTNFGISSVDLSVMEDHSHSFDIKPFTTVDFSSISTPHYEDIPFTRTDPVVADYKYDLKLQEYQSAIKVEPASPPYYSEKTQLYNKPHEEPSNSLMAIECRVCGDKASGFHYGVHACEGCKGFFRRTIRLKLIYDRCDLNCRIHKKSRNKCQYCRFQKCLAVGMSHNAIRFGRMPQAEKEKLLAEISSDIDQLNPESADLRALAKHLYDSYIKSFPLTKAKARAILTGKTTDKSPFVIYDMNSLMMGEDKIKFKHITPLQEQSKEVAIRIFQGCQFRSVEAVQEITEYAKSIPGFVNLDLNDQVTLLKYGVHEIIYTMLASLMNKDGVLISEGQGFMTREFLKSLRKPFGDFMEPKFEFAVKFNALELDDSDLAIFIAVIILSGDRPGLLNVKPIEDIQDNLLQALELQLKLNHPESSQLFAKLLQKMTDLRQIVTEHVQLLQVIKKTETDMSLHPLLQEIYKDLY

SMILES	outcome	AC50
c1ccc(Nc2ccccc2)cc1	inactive	
CCOC(=O)[C@H](C)Oc1ccc(Oc2nc3ccc(Cl)cc3o2)cc1	inactive	
CCOC(=O)C(C)Oc1ccc(Oc2nc3ccc(Cl)cc3o2)cc1 (centres undefined)	inactive	
CCCN(CCC)c1c([N+](=O)[O-])cc(C(F)(F)F)c(N)c1[N+](=O)[O-]	inactive	
C#CCOC(=O)[C@@H](C)Oc1ccc(Oc2ncc(Cl)cc2F)cc1	inactive	
O=C(O)c1ccccc1	inactive	
CCOC(=O)COc1cc(-n2ncc(C(F)(F)F)c(C)c2=O)c(F)cc1Cl	inactive	
CCN(CC)C(=O)c1cccc(C)c1	inactive	
O=C(Nc1ccc([N+](=O)[O-])cc1Cl)c1cc(Cl)ccc1O	inactive	
COc1nc(C)nc(NC(=O)NS(=O)(=O)c2ccccc2OCCCl)n1	inactive	
N#CSCSc1nc2ccccc2s1	inactive	
O=C(O)C1(C(=O)Nc2ccc(Cl)cc2Cl)CC1		8.65 µM (active)

Each compound was assayed against human Dopamine Transporter (DAT), SLC6A3 (gene 6531) (UniProt Q01959) (assay: NVS_TR_hDAT: NovaScreen (NVS) Transporter Assay for human Dopamine Transporter (DAT) (AID 2283374);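 also: activity means loss of bound radioligand signal relative to DMSO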).
Procedure, shortened: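 Extracted human SLC6A3 protein incubated 1 h with radioligand and test chemical; bound fraction separated on filters and counted. Single 25 uM duplicate screen preceded concentration-response follow-up; positive and negative controls on every plate.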

Chain of human Dopamine Transporter (DAT), SLC6A3 (gene 6531) (Q01959 whole entry, looked up): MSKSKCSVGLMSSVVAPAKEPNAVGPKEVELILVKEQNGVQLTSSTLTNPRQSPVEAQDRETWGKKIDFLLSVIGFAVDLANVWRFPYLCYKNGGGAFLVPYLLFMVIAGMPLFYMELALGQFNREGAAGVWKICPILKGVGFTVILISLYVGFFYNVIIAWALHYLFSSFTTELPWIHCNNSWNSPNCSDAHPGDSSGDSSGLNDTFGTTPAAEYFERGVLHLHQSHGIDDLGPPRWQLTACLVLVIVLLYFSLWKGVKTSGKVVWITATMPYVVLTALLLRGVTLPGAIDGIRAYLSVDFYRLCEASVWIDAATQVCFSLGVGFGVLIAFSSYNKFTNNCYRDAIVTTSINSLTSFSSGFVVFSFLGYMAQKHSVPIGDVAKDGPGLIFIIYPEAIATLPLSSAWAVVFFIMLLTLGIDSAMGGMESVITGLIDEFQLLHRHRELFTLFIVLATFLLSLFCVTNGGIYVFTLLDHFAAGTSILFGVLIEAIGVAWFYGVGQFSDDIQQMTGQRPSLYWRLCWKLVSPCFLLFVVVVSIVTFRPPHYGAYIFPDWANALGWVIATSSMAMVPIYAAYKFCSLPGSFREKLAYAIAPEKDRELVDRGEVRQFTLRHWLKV

SMILES	AC50	outcome
c1ccc(Nc2ccccc2)cc1	4.96 µM (active)	
CCOC(=O)C(C)Oc1ccc(Oc2cnc3cc(Cl)ccc3n2)cc1 (centres undefined)		inactive
CC(C)(C)[C@@H](O)[C@@H](Cc1ccc(Cl)cc1)n1cncn1	2.39 µM (active)	
C#CCOC(=O)[C@@H](C)Oc1ccc(Oc2ncc(Cl)cc2F)cc1	7.24 µM (active)	
Cc1nn(C)c(Oc2ccccc2)c1C=NOCc1ccc(C(=O)OC(C)(C)C)cc1		inactive
CCCCCCC(C)OC(=O)COc1nc(F)c(Cl)c(N)c1Cl (centres undefined)		inactive
CCN(Cc1c(F)cccc1Cl)c1c([N+](=O)[O-])cc(C(F)(F)F)cc1[N+](=O)[O-]		inactive
CCOC(=O)NCCOc1ccc(Oc2ccccc2)cc1	3.08 µM (active)	
N#CSCSc1nc2ccccc2s1	13.7 µM (active) and 3.9 µM (active)	

These compounds were tested against human Norepinephrine Transporter (NET), SLC6A2 (gene 6530) (UniProt P23975) (assay: NVS_TR_hNET: NovaScreen (NVS) Transporter Assay for human Norepinephrine Transporter (NET) (AID 2283377);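 also: cell-free membrane protein extracted from CHO cells expressing human NET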;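 as to AC50: displacement of radioligand from human NET seen as loss of scintillation signal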).
Procedure, shortened: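 In this cell-free binding screen, chemicals at 25 uM (duplicate) compete with a radioligand for CHO-derived human NET over 1 hour, with filter-based radiodetection.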

Chain of human Norepinephrine Transporter (NET), SLC6A2 (gene 6530) (P23975 whole entry, looked up): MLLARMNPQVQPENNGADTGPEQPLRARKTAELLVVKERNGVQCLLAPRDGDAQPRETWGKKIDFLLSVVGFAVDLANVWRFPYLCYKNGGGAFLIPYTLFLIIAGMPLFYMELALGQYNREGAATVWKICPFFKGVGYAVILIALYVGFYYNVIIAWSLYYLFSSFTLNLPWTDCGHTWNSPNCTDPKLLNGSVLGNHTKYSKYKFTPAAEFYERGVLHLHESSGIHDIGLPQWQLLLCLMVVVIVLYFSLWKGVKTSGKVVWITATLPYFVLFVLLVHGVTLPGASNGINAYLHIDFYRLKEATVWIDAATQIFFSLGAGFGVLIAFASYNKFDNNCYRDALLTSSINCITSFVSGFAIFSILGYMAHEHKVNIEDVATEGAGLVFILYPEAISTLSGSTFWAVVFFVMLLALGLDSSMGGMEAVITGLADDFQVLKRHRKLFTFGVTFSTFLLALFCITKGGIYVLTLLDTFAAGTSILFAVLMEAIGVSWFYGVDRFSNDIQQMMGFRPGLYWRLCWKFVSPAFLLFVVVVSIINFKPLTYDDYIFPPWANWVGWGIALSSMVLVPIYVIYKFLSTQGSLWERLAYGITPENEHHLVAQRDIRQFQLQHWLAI

SMILES	AC50	outcome
c1ccc(Nc2ccccc2)cc1	3.18 µM (active)	
O=C(O)c1ccccc1		inactive
N#CSCSc1nc2ccccc2s1	11.2 µM (active)	inactive

What follows are compounds tested against Agonist Androgen Response Element (ARE), AR (gene 367) (UniProt P10275) (assay: OT_AR_ARELUC_AG_1440: Odyssey Thera (OT) 24-hour CHO-K1 Luciferase Assay for Agonist Androgen Response Element (ARE) (AID 2283379)).
Procedure, shortened: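 Luminescence increase above DMSO, read after a 24 h compound treatment of CHO-K1 cells expressing an androgen response element luciferase reporter, gives the single primary endpoint; concentration-response fitting used the positive direction.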

Chain of Agonist Androgen Response Element (ARE), AR (gene 367) (P10275 whole entry, looked up): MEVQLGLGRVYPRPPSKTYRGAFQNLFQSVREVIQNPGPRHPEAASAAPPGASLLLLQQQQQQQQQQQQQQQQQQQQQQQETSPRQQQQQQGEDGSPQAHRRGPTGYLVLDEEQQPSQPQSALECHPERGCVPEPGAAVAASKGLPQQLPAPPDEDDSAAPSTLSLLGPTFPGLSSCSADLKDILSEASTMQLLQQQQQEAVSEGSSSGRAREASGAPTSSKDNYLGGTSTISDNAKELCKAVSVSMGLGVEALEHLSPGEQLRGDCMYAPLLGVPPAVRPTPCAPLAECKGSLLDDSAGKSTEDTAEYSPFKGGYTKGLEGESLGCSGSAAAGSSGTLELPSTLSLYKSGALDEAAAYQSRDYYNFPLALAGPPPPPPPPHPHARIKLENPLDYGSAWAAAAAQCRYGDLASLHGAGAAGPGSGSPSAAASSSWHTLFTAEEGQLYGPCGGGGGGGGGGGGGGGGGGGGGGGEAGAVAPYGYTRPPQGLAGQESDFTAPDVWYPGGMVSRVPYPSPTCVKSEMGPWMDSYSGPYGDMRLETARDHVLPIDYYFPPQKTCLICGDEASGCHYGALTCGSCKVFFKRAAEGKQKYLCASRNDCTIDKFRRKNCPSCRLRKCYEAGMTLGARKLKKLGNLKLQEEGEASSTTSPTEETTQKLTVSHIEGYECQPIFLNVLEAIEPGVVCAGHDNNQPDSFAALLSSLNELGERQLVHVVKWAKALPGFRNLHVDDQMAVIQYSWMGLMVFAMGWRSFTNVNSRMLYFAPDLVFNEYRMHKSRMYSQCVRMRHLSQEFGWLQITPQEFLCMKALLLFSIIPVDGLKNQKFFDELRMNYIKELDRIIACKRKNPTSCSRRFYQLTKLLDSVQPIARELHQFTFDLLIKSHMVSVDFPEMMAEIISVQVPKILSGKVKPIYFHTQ

SMILES	outcome
c1ccc2[nH]c(-c3cscn3)nc2c1	inactive
Cc1nn(C)c(Oc2ccccc2)c1C=NOCc1ccc(C(=O)OC(C)(C)C)cc1	inactive
CCSC(=O)N(CC(C)C)CC(C)C	inactive
CCCOC(=O)c1ccc(C(=O)OCCC)nc1	inactive
CCOC(=O)COc1cc(-n2ncc(C(F)(F)F)c(C)c2=O)c(F)cc1Cl	inactive
N#CSCSc1nc2ccccc2s1	inactive
O=C(O)C1(C(=O)Nc2ccc(Cl)cc2Cl)CC1	inactive

Each compound was assayed against Estrogen receptor beta (Homo sapiens) (UniProt Q92731) (assay: OT_ER_ERbERb_1440: Odyssey Thera (OT) 24-hour HEK293T Protein-Complementation Assay for Estrogen Receptor-beta/-beta Homodimer (AID 2283380);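 also: fluorescence gain from ER beta LBD homodimer complementation read by laser scanning cytometry; scored as signal increase over DMSO baseline for both agonists and antagonists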).
Procedure, shortened: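 HEK293T cells stably expressing human ER-beta LBD (aa 310-547) PCA homodimer pair, dosed 24 h; formaldehyde-fixed, Draq5-stained. Readout: increase in nuclear (agonist) or nuclear plus cytoplasmic (antagonist) fluorescence intensity versus DMSO, gain-of-signal fitting.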

Chain of Estrogen receptor beta (Homo sapiens) (Q92731 whole entry, looked up, the tested form may be a part): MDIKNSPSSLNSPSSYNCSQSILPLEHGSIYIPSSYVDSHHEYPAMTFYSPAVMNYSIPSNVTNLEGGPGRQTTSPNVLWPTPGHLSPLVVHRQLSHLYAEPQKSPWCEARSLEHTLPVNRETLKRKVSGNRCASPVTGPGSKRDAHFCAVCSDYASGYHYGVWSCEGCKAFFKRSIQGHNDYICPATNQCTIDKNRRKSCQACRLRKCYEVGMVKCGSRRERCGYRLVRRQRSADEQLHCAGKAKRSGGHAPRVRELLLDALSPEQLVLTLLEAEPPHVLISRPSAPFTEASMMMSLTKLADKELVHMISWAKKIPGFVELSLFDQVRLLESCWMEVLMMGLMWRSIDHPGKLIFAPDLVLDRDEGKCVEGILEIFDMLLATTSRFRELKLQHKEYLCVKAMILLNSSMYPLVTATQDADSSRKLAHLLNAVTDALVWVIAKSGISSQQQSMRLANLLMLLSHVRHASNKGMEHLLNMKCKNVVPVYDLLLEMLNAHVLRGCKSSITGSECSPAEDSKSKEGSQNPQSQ

SMILES	outcome	AC50
c1ccc(Nc2ccccc2)cc1	inactive	
CCCCOC(=O)[C@@H](C)Oc1ccc(Oc2ccc(C(F)(F)F)cn2)cc1	inactive	
CCCCOC(=O)C(C)Oc1ccc(Oc2ccc(C(F)(F)F)cn2)cc1 (centres undefined)	inactive	
CCOC(=O)C(C)Oc1ccc(Oc2nc3ccc(Cl)cc3o2)cc1 (centres undefined)	inactive	
CCCN(CCC)c1c([N+](=O)[O-])cc(C(F)(F)F)c(N)c1[N+](=O)[O-]	inactive	
CC(C)(C)[C@@H](O)[C@@H](Cc1ccc(Cl)cc1)n1cncn1	inactive	
c1ccc2[nH]c(-c3cscn3)nc2c1	inactive	
C#CCOC(=O)[C@@H](C)Oc1ccc(Oc2ncc(Cl)cc2F)cc1	inactive	
Cc1nn(C)c(Oc2ccccc2)c1C=NOCc1ccc(C(=O)OC(C)(C)C)cc1	inactive	
CCNc1nc(N)nc(Cl)n1	inactive	
CCSC(=O)N(CC(C)C)CC(C)C	inactive	
CCCOC(=O)c1ccc(C(=O)OCCC)nc1	inactive	
CCOC(=O)COc1cc(-n2ncc(C(F)(F)F)c(C)c2=O)c(F)cc1Cl	inactive	
CCCCCCC(C)OC(=O)COc1nc(F)c(Cl)c(N)c1Cl (centres undefined)		72.8 µM (active)
COc1c(Cl)ccc(Cl)c1C(=O)O	inactive	
CCN(CC)C(=O)c1cccc(C)c1	inactive	
COC(=O)c1ccc(I)cc1S(=O)(=O)NC(=O)Nc1nc(C)nc(OC)n1	inactive	
CCN(Cc1c(F)cccc1Cl)c1c([N+](=O)[O-])cc(C(F)(F)F)cc1[N+](=O)[O-]	inactive	
CCCCCOC(=O)COc1cc(N2C(=O)C3=C(CCCC3)C2=O)c(F)cc1Cl	inactive	
O=C(Nc1ccc([N+](=O)[O-])cc1Cl)c1cc(Cl)ccc1O	inactive	
N#CSCSc1nc2ccccc2s1	inactive	
O=C(O)C1(C(=O)Nc2ccc(Cl)cc2Cl)CC1	inactive	

What follows are compounds tested against Estrogen receptor (Homo sapiens) (UniProt P03372) (assay: OT_ERa_GFPERaERE_0480: Odyssey Thera (OT) 8-hour HeLa Transcription Induction Assay for Estrogen Receptor (AID 2283381; active = hit-call score of the fitted dose curve at least 0.9, where 1 is the maximum; inactive = score below 0.9)).
Procedure, shortened: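 Human cervical HeLa cells were treated for 8 hours, after which ERE-driven GFP induction was measured by fluorescence microscopy; increases over DMSO baseline defined activity.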

Chain of Estrogen receptor (Homo sapiens) (P03372 whole entry, looked up): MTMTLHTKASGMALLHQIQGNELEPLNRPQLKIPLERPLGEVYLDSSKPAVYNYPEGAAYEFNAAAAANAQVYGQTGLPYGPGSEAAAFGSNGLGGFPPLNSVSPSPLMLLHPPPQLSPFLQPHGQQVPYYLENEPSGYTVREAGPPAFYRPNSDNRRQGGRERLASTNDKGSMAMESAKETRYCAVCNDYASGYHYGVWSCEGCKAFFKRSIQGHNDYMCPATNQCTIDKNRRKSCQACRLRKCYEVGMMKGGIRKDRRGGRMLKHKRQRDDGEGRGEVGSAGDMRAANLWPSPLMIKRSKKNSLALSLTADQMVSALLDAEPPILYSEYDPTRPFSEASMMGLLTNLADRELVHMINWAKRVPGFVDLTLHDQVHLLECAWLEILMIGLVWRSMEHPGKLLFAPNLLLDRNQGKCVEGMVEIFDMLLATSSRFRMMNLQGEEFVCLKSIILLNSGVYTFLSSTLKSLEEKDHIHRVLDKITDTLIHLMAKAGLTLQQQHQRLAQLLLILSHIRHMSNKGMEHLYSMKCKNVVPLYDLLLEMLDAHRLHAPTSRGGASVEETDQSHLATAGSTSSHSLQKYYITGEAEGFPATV

SMILES	outcome	AC50
CCCCOC(=O)[C@@H](C)Oc1ccc(Oc2ccc(C(F)(F)F)cn2)cc1	inactive	
CCCCOC(=O)C(C)Oc1ccc(Oc2ccc(C(F)(F)F)cn2)cc1 (centres undefined)	inactive	
CCOC(=O)C(C)Oc1ccc(Oc2cnc3cc(Cl)ccc3n2)cc1 (centres undefined)	inactive	
CCCN(CCC)c1c([N+](=O)[O-])cc(C(F)(F)F)c(N)c1[N+](=O)[O-]		1.3 µM (active)
c1ccc2[nH]c(-c3cscn3)nc2c1	inactive	
C#CCOC(=O)[C@@H](C)Oc1ccc(Oc2ncc(Cl)cc2F)cc1	inactive	
Cc1nn(C)c(Oc2ccccc2)c1C=NOCc1ccc(C(=O)OC(C)(C)C)cc1	inactive	
O=C(O)c1ccccc1	inactive	
CCSC(=O)N(CC(C)C)CC(C)C	inactive	
OB(O)O	inactive	
CCCOC(=O)c1ccc(C(=O)OCCC)nc1	inactive	
CCOC(=O)COc1cc(-n2ncc(C(F)(F)F)c(C)c2=O)c(F)cc1Cl	inactive	
COc1c(Cl)ccc(Cl)c1C(=O)O	inactive	
CCN(CC)C(=O)c1cccc(C)c1	inactive	
CCN(Cc1c(F)cccc1Cl)c1c([N+](=O)[O-])cc(C(F)(F)F)cc1[N+](=O)[O-]		3.54 µM (active)
CCCCCOC(=O)COc1cc(N2C(=O)C3=C(CCCC3)C2=O)c(F)cc1Cl	inactive	
CCOC(=O)NCCOc1ccc(Oc2ccccc2)cc1	inactive	
O=C(Nc1ccc([N+](=O)[O-])cc1Cl)c1cc(Cl)ccc1O	inactive	
N#CSCSc1nc2ccccc2s1		88.1 µM (active)
O=C(O)C1(C(=O)Nc2ccc(Cl)cc2Cl)CC1	inactive	
